Results as given in PubChem BioAssay (NCATS).
Records with an inconclusive call do not appear. A number with no mark means an inactive call. Calls of active or inactive are those of the source. Calls come from the whole dose curve; as a rule, active = well fitted inhibition curve with a large enough effect; inconclusive = small, poorly fitted or top-dose-only effect; inactive = flat fitted curve, though single readings scatter.

biological target: Calcium and integrin-binding protein 1 (Homo sapiens) (UniProt Q99828); assay: Primary qHTS for Identification of Calcium Integrin Binding Protein 1 (CIB1) Competitor (AID 1508620); settings: CIB1-GST / FITC-alphaIIb peptide fluorescence polarization; series mostly up to 114 µM; activity change, negative = inhibition: at the top concentration;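 note: GST tagged CIB1 binding a fluorescein labelled alphaIIb integrin peptide tracer; top concentration of the series differs between compounds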
Summary of the method: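 Fluorescence polarization competition: CIB1-GST (1 uM final) preincubated with compound 15 min at room temperature, then FITC-labeled alphaIIb peptide (100 nM final) added for another 15 min. Polarization read at Ex 480/Em 540.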
% is set by controls: 0 for no effect and ±100 for the full control effect.

Chain of Calcium and integrin-binding protein 1 (Homo sapiens) (Q99828 whole entry, looked up): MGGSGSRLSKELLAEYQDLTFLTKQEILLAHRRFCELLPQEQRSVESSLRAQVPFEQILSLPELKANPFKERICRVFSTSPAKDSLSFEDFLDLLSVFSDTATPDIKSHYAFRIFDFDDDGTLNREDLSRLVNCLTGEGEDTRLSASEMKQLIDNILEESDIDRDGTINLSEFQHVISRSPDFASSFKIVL

SMILES	activity change, negative = inhibition	Potency
Cc1c(C(=O)NCC2CCCO2)[nH]c2c1C(=O)CCC2 (configuration not stated)	-6.62%	–
O=C1CCc2cc(S(=O)(=O)Nc3ccc4ccccc4c3)ccc2N1	-6.37%	–
COc1cc(OC)cc(-c2nnc3n2N=C(c2c(OC)cccc2OC)CS3)c1	5.77%	–
COc1cccc(NC(=S)N2CCN(c3ccc(Cl)cc3Cl)CC2)n1	-0.953%	–
Oc1ccc(COC2CCCC2)c2cccnc12	-1.54%	–
O=C(OCC#CCSc1nnc(-c2cccc3ccccc23)o1)c1ccc(F)cc1	2.25%	–
Cc1cc(NS(=O)(=O)c2cc3c(cc2F)NC(=O)CC3)ccc1F	–	inactive
COC(=O)C1CCc2sc(NC(=O)Cc3ccccc3)c(C(=O)Nc3ccc(Cl)cc3)c21 (configuration not stated)	-3.08%	–
Cc1scc2c1C(=O)NS2(=O)=O	3.13%	–
CCC(CC)C(=O)NCCc1nc2ccccc2n1CCOc1ccc(C)cc1	19.4%	–
COc1ccc(C2Nc3ccccc3C(=O)N2C2CCCC2)cc1COc1ccc(NC(C)=O)cc1 (configuration not stated)	6.31%	–
Cc1cccc(C)c1-n1c(SCC(=O)Nc2ccc(C(=O)O)cc2)nnc1-c1ccc([S+](=O)([O-])N2CCCC2)cc1	-16.2%	–
CN(CC(F)(F)F)c1nc(NCc2ccc(-c3cccnc3)cc2)c2ccccc2n1	2.89%	–
Cc1ccc(OCCn2c(CCNC(=O)c3ccco3)nc3ccccc32)cc1	3.39%	–
O=C1CC(c2ccccc2)CC2=C1C1(CCCCC1)N=C(Nc1nc3ccccc3o1)N2 (configuration not stated)	-0.551%	–
Cc1cc(-c2nnc3n2CCCCC3)c(C)n1-c1ccc(Br)cc1	0.939%	–
CC(=O)c1ccc(N2CCN(S(=O)(=O)c3ccc4c(c3)CCCC(=O)N4)CC2)cc1	4.04%	–
